# From article PMC5540273 (PLoS ONE, 2017)
# Several values for one entry are separate records, joined by “and”; a condition that tells them apart may be missing. Equal values may be shown once. Read-outs that look alike come from different tables or passages of the source.
# Legend:
# RIPK1 = conditions: concentration: 1 μM, replicates: in singlicate, n = 1
# RIPK2 = conditions: concentration: 1 μM, replicates: in singlicate, n = 1
# RIPK4 = conditions: concentration: 1 μM, replicates: in singlicate, n = 1
# RIPK5 = conditions: concentration: 1 μM, replicates: in singlicate, n = 1
# ROCK1 = conditions: concentration: 1 μM, replicates: in singlicate, n = 1
# ROCK2 = conditions: concentration: 1 μM, replicates: in singlicate, n = 1
# ROS1 = conditions: concentration: 1 μM, replicates: in singlicate, n = 1
# [1] = tested on: RPS6KA4(Kin.Dom.1-N-terminal); conditions: concentration: 1 μM, replicates: in singlicate, n = 1
# [2] = tested on: RPS6KA4(Kin.Dom.2-C-terminal); conditions: concentration: 1 μM, replicates: in singlicate, n = 1
# [3] = tested on: RPS6KA5(Kin.Dom.1-N-terminal); conditions: concentration: 1 μM, replicates: in singlicate; n = 1
# [4] = tested on: RPS6KA5(Kin.Dom.2-C-terminal); conditions: concentration: 1 μM, replicates: in singlicate, n = 1
# [5] = tested on: T1, RSK1(Kin.Dom.1-N-terminal); conditions: concentration: 1 μM, replicates: in singlicate, n = 1
# T1 construct: gene RPS6KA1
# [6] = tested on: T2, RSK1(Kin.Dom.2-C-terminal); conditions: concentration: 1 μM, replicates: in singlicate, n = 1
# T2 construct: gene RPS6KA1
# [7] = tested on: T3, RSK2(Kin.Dom.1-N-terminal); conditions: concentration: 1 μM, replicates: in singlicate; n = 1
# T3 construct: gene RPS6KA3
# [8] = tested on: T4, RSK2(Kin.Dom.2-C-terminal); conditions: concentration: 1 μM, replicates: in singlicate, n = 1
# T4 construct: gene RPS6KA3
# [9] = tested on: T5, RSK3(Kin.Dom.1-N-terminal); conditions: concentration: 1 μM, replicates: in singlicate, n = 1
# T5 construct: gene RPS6KA2
# [10] = tested on: T6, RSK3(Kin.Dom.2-C-terminal); conditions: concentration: 1 μM, replicates: in singlicate; n = 1
# T6 construct: gene RPS6KA2
# [11] = tested on: T7, RSK4(Kin.Dom.1-N-terminal); conditions: concentration: 1 μM, replicates: in singlicate, n = 1
# T7 construct: gene RPS6KA6
# [12] = tested on: T8, RSK4(Kin.Dom.2-C-terminal); conditions: concentration: 1 μM, replicates: in singlicate, n = 1
# T8 construct: gene RPS6KA6
# S6K1 = conditions: concentration: 1 μM, replicates: in singlicate; n = 1
# 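Also: KINOMEscan kinase panel screen.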
smiles,measurement,setting,value
Nc1nc(-c2ccccn2)c(-c2ccnc3ccccc23)s1 [GW548057],%Inh,RIPK1,16%
same,%Inh,RIPK2,15%
same,%Inh,RIPK4,2%
same,%Inh,RIPK5,14%
same,%Inh,ROCK1,27%
same,%Inh,ROCK2,33%
same,%Inh,ROS1,1%
same,%Inh,[1],12%
same,%Inh,[2],0%
same,%Inh,[3],21%
same,%Inh,[4],33%
same,%Inh,[5],5%
same,%Inh,[6],39%
same,%Inh,[7],0%
same,%Inh,[8],9%
same,%Inh,[9],0%
same,%Inh,[10],1%
same,%Inh,[11],0%
same,%Inh,[12],76%
same,%Inh,S6K1,0%
O=C(c1ccc(-c2cc(-c3c[nH]nc3-c3ccccn3)ccn2)cc1)N1CCCC1 [GW792479],%Inh,RIPK1,1%
same,%Inh,RIPK2,9%
same,%Inh,RIPK4,5%
same,%Inh,RIPK5,0%
same,%Inh,ROCK1,0%
same,%Inh,ROCK2,0%
same,%Inh,ROS1,0%
same,%Inh,[1],13%
same,%Inh,[2],0%
same,%Inh,[3],0%
same,%Inh,[4],11%
same,%Inh,[5],4%
same,%Inh,[6],0%
same,%Inh,[7],14%
same,%Inh,[8],39%
same,%Inh,[9],0%
same,%Inh,[10],12%
same,%Inh,[11],0%
same,%Inh,[12],19%
same,%Inh,S6K1,7%
CCc1nc(-c2cccc(C)c2)c(-c2ccnc(NC(=O)c3ccccc3)c2)s1,%Inh,RIPK1,0%
same,%Inh,RIPK2,52%
same,%Inh,RIPK4,42%
same,%Inh,RIPK5,0%
same,%Inh,ROCK1,35%
same,%Inh,ROCK2,0%
same,%Inh,ROS1,0%
same,%Inh,[1],0%
same,%Inh,[2],8%
same,%Inh,[3],3%
same,%Inh,[4],1%
same,%Inh,[5],0%
same,%Inh,[6],53%
same,%Inh,[7],0%
same,%Inh,[8],39%
same,%Inh,[9],0%
same,%Inh,[10],5%
same,%Inh,[12],46%
same,%Inh,S6K1,0%
Cc1ccc(O)cc1Nc1cc(C(F)(F)F)nc2ccc(-c3ccncc3)cc12 [GW630823],%Inh,RIPK1,13%
same,%Inh,RIPK2,17%
same,%Inh,RIPK4,0%
same,%Inh,RIPK5,15%
same,%Inh,ROCK1,0%
same,%Inh,ROCK2,0%
same,%Inh,ROS1,5%
same,%Inh,[1],8%
same,%Inh,[2],0%
same,%Inh,[3],0%
same,%Inh,[4],9%
same,%Inh,[5],0%
same,%Inh,[6],0%
same,%Inh,[7],0%
same,%Inh,[8],0%
same,%Inh,[9],0%
same,%Inh,[10],5%
same,%Inh,[11],4%
same,%Inh,[12],14%
same,%Inh,S6K1,0%
Nc1nc(-c2ccc3c(N)n[nH]c3c2)cc(N2CCC[C@@H](C(=O)Nc3ccccc3)C2)n1.O=C(O)C(F)(F)F.O=C(O)C(F)(F)F [GSK2288359],%Inh,RIPK1,10%
same,%Inh,RIPK2,5%
same,%Inh,RIPK4,13%
same,%Inh,RIPK5,3%
same,%Inh,ROCK2,61%
same,%Inh,ROS1,0%
same,%Inh,[1],0%
same,%Inh,[2],0%
same,%Inh,[3],0%
same,%Inh,[4],6%
same,%Inh,[5],20%
same,%Inh,[6],13%
same,%Inh,[7],0%
same,%Inh,[8],0%
same,%Inh,[9],7%
same,%Inh,[10],0%
same,%Inh,[11],0%
same,%Inh,[12],5%
same,%Inh,S6K1,0%
COc1ccc(-c2nc3n(c2-c2ccncc2)CCC3)cc1 [SKF-104493],%Inh,RIPK1; 1 µM,0% and 20%
same,%Inh,RIPK2; 1 µM,40% and 46%
same,%Inh,RIPK4; 1 µM,9% and 12%
same,%Inh,RIPK5; 1 µM,19% and 0%
same,%Inh,ROCK1; 1 µM,21% and 5%
same,%Inh,ROCK2; 1 µM,29% and 0%
same,%Inh,ROS1; 1 µM,10% and 28%
same,%Inh,[1]; 1 µM,7% and 0%
same,%Inh,[2]; 1 µM,2% and 0%
same,%Inh,[3],0%
same,%Inh,[4]; 1 µM,10% and 0%
same,%Inh,[5]; 1 µM,0% and 4%
same,%Inh,[6]; 1 µM,93.1% and 37%
same,%Inh,[7],0%
same,%Inh,[8]; 1 µM,12% and 5%
same,%Inh,[9]; 1 µM,1% and 0%
same,%Inh,[10],0%
same,%Inh,[11]; 1 µM,68% and 0%
same,%Inh,[12]; 1 µM,59% and 63%
same,%Inh,S6K1,0%
Clc1cccc(-c2nc(Nc3ccncc3)c3ccccc3n2)c1 [GW873004],%Inh,RIPK1,25%
same,%Inh,RIPK2,10%
same,%Inh,RIPK4,0%
same,%Inh,RIPK5,0%
same,%Inh,ROCK1,0%
same,%Inh,ROCK2,0%
same,%Inh,ROS1,20%
same,%Inh,[1],51%
same,%Inh,[2],1%
same,%Inh,[3],32%
same,%Inh,[4],16%
same,%Inh,[5],0%
same,%Inh,[6],10%
same,%Inh,[7],49%
same,%Inh,[8],40%
same,%Inh,[9],0%
same,%Inh,[10],2%
same,%Inh,[11],0%
same,%Inh,[12],24%
same,%Inh,S6K1,0%
CC(=O)Nc1n[nH]c2ncc(-c3ccccc3)cc12 [SB-548492],%Inh,RIPK1,8%
same,%Inh,RIPK2,0%
same,%Inh,RIPK4,24%
same,%Inh,RIPK5,33%
same,%Inh,ROCK1,3%
same,%Inh,ROCK2,1%
same,%Inh,ROS1,22%
same,%Inh,[1],9%
same,%Inh,[2],17%
same,%Inh,[3],3%
same,%Inh,[4],0%
same,%Inh,[5],1%
same,%Inh,[6],100%
same,%Inh,[7],20%
same,%Inh,[8],0%
same,%Inh,[9],41%
same,%Inh,[10],0%
same,%Inh,[11],36%
same,%Inh,[12],12%
same,%Inh,S6K1,50%
